Pol III holo inh: DNA polymerase III holoenzyme inhibition. reconstituted DNA polymerase III holoenzyme replication, biochemical. Potency, µM (series often up to 57.1 µM), inactives show top-dose activity change, negative = inhibition. 71,000 tested, 0.25% active
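Reconstituted *E. coli* holoenzyme (0.35 nM Pol III, 1 nM beta, 154 nM SSB, 2 nM primase) was preincubated with compound for 15 min at RT. Synthesis on 1.4 nM ssM13Gori ran 35 min, then was stopped with PicoGreen/EDTA and read as dsDNA fluorescence.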
Bst PK mod: alters activity of Bacillus stearothermophilus pyruvate kinase; purified pyruvate kinase, luminescence ATP production; ribose 5-phosphate activator present at AC10; Potency, µM; 51,000 tested, 1.2% active; in the data active = potency below about 11 µM; inconclusive = mostly about 12 µM to 25 µM;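 the screen sought inhibitors and activators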;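 note: scaled between full activation by ribose 5 phosphate and full inhibition by luteolin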
Tau filament bind: tau filament binding. P10636. recombinant tau filaments, thioflavin S fluorescence, 15 h; filaments grown with octadecylsulfate alongside compound. Potency, µM (top dose mostly 57.1 µM), without a hit: at the highest dose activity change, negative = inhibition. 71,000 tested, 2% active;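 note: actives lower thioflavin S fluorescence by blocking filaments or displacing dye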
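Tau 2 uM in ThS buffer dispensed; compound added; 60 uM ODS added (finals 1 uM tau, 30 uM ODS); 15 h 37 C; fluor ex450/em510.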
15-hLO inh: blocks human 15-lipoxygenase activity; P16050; purified 15hLO-1, xylenol orange hydroperoxide absorbance; Potency, µM (titrated, usually from 57.1 µM), without a hit: at the highest dose activity change, negative = inhibition, most hits filed as inhibitors; 74,000 tested, 1.4% active; note: nearly all actives have a fitted effect of over 55% in size
Target sequence (P16050 whole entry, looked up): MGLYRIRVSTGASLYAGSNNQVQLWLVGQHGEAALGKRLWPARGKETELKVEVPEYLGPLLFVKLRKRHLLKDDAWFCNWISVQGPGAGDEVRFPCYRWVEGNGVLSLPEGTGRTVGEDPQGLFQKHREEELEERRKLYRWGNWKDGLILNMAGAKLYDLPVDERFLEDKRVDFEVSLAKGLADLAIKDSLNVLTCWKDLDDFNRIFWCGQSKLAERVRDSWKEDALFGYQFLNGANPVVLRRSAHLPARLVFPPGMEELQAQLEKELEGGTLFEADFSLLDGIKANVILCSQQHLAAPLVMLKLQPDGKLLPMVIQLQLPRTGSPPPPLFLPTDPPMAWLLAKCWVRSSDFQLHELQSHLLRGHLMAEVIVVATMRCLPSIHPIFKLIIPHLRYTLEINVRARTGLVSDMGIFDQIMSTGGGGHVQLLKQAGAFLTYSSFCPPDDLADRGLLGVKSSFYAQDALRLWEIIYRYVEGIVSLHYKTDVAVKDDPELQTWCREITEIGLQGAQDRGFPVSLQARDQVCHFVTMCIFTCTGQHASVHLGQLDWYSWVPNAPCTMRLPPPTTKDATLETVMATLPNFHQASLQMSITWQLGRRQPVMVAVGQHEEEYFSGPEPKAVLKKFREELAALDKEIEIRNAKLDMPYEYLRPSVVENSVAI
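Purified human 15hLO-1 (40 nM final) in 25 mM Hepes pH 7.5, 0.01% Triton X-100 was preincubated with compound 15 min at room temperature, then reacted 6 min with 50 uM arachidonic acid; hydroperoxide detected by Fe-XO, 573/405 nm absorbance ratio.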
ERK AVP inh: inhibitors of vasopressin-stimulated ERK signaling pathway; HEK293-V1b, vasopressin-stimulated pERK AlphaScreen; 72,000 tested, 0.99% active; AID 995; Potency, µM (highest dose often 57.5 µM), inactives show at the top dose activity, negative = inhibition, hits mostly inhibitors; note: nearly all actives have a fitted effect of over 55% in size
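HEK293 cells stably expressing V1b receptor, seeded overnight in 1% FBS, were treated with compounds for 30 min at 37C, then stimulated 5 min with 25 nM vasopressin; phospho-ERK read by AlphaScreen SureFire after lysis.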
Luciferase inh: inhibitors of firefly luciferase. purified firefly luciferase, luminescence, 8 min. Potency, µM (doses to about 57.1 µM), for inactives: at the top dose activity change, negative = inhibition, hits mostly inhibitors. 72,000 tested, 2.2% active; note: nearly all actives have a fitted effect of over 40% in size
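Firefly luciferase (PKLight detection mix) with 10 uM ATP in pH 7.2 imidazole buffer (KCl, MgCl2, Tween 20, BSA). Compounds tested across a concentration series (qHTS). Luminescence read after 8 min at ambient temperature.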
Numbers without * were called inactive; [ ] = remark or other dose. A selection: hits, their analogues and other compounds. The true share with any hit is near 6%. Unless noted, calls come from the whole dose curve; as a rule, active = well fitted curve in the direction sought with a large enough effect; inconclusive = small, poorly fitted or top-dose-only effect, or another doubt; inactive = no such curve, though single readings can be large; an effect the other way counts as inactive or inconclusive. Unless noted, % is set by controls: 0 for no effect and ±100 for the full control effect; potency is the fitted concentration of half-maximal effect.

`COCCn1c(=O)c(-c2cn(C)c3ccccc23)nc2cnc(Oc3cccc(Cl)c3)nc21` gave Pol III holo inh -8%, Tau filament bind 27%, 15-hLO inh 0%, ERK AVP inh 23% and Luciferase inh 0%[11.4 µM].
Screening COCCNC(=O)c1cc(-c2ccc3c(c2)OCO3)on1 returned Pol III holo inh -8%, Tau filament bind -3%, 15-hLO inh -1%, ERK AVP inh -12% and Luciferase inh 13µM*.
`O=C(/C=C/c1ccc(O)c(O)c1)OCCc1ccccc1` gave 15-hLO inh 0.5µM* and ERK AVP inh -23%.
CC(C)=C[C@H]1[C@@H](C(=O)Oc2ccccc2C(C)C)C1(C)C was read as Pol III holo inh -10%[11.4 µM], Tau filament bind 4%[11.4 µM], 15-hLO inh 4%[11.4 µM], ERK AVP inh 11%[11.5 µM] and Luciferase inh 1%[11.4 µM].
Screening CC(=O)c1ccc(NC(=O)c2ccn[nH]2)cc1 returned Pol III holo inh -5%, Tau filament bind -6%, 15-hLO inh inconclusive, ERK AVP inh 15% and Luciferase inh 25µM*.
For CC(C)(C)n1nnnc1CN(Cc1ccco1)Cc1cc2cc3c(cc2[nH]c1=O)OCO3 the results were Pol III holo inh -3%, Bst PK mod >57, Tau filament bind -5%, 15-hLO inh -11%, ERK AVP inh 1% and Luciferase inh -1%.
COc1ccc(C(c2sc3ncnn3c2O)N2CCN(c3ccccc3F)CC2)cc1OC (configuration not stated) was read as Pol III holo inh 1%, Tau filament bind -7%, 15-hLO inh 0% and Luciferase inh 10µM*.
COc1ccc(OC)c(N2Cc3cc(C)c(C)cc3C2)c1 was read as Pol III holo inh -1%, Bst PK mod >57, Tau filament bind 16µM*, 15-hLO inh -16%, ERK AVP inh -17% and Luciferase inh -2%.
`COc1ccccc1OCc1nc2ccccc2[nH]1` gave Pol III holo inh 2%, Tau filament bind -12%, 15-hLO inh 7%, ERK AVP inh -5% and Luciferase inh inconclusive.
For C[C@H]1CC(C)(C)C[C@@](OCCN2CCCCC2)(c2ccccc2)C1 the results were Pol III holo inh -8%[11.4 µM], Tau filament bind -24%[11.4 µM], 15-hLO inh 17%[11.4 µM], ERK AVP inh 9%[11.5 µM] and Luciferase inh 3%[11.4 µM].
`Cc1cc2nc(-c3ccc(SCC(=O)N4CCOCC4)nc3)[nH]c2cc1C` gave Pol III holo inh inconclusive, Bst PK mod 2.1*, Tau filament bind 19%, 15-hLO inh -3%, ERK AVP inh -20% and Luciferase inh 2.5µM*.
CCOC(=O)c1c(C)c2c(n1C)CCC/C2=N\O was read as Pol III holo inh -2%, Bst PK mod >57, Tau filament bind 68%, 15-hLO inh -3%, ERK AVP inh 3.2µM* and Luciferase inh -4%.
For N#Cc1c(-c2ccccc2)cc(-c2ccco2)c(C#N)c1N the results were Pol III holo inh -6%, Tau filament bind 43%, 15-hLO inh 7.9µM*, ERK AVP inh inconclusive and Luciferase inh -1%.
Screening O=C(CSc1nnc2ccccn12)c1ccc2c(c1)OCCO2 returned Pol III holo inh -4%, Tau filament bind 1%, 15-hLO inh 3%, ERK AVP inh 1% and Luciferase inh 16µM*.
`Cn1c(CNc2ccccc2)nc2ccccc21` gave 15-hLO inh 6%.
`CN1CCc2ccccc2[C@@H]1Cc1ccccc1NC(=O)c1sc2ccccc2c1Cl` gave Pol III holo inh -3%[11.4 µM], Tau filament bind 2%[11.4 µM], 15-hLO inh 16%[11.4 µM], ERK AVP inh 38%[11.5 µM] and Luciferase inh -3%[11.4 µM].
COc1ccc(-c2ccc(SCC(=O)N3CCOCC3)nn2)cc1 was read as Pol III holo inh -6%, Bst PK mod inactive, Tau filament bind 4%, 15-hLO inh -2%, ERK AVP inh -10% and Luciferase inh 13µM*.
`Cc1nc(N2CCOCC2)c2nc(-c3ccccc3)n(CC(C)(C)CN(C)C)c2n1` gave Pol III holo inh -6%, Tau filament bind 13%, 15-hLO inh 2% and ERK AVP inh 1%.
Screening COc1ccc(NC(=O)N2CCCC3(CCN(C(=O)c4cccc(F)c4)CC3)C2)cc1 returned Pol III holo inh -7%, Tau filament bind 3%, 15-hLO inh 3%, ERK AVP inh 2% and Luciferase inh 1%[11.4 µM].
Clc1ccc(-n2nnnc2-c2ccccc2)cc1 was read as Pol III holo inh -2%, Bst PK mod >57, Tau filament bind 6%, 15-hLO inh -4%, ERK AVP inh 14% and Luciferase inh 0%.
O=C(CSc1nnnn1C1CCCC1)Nc1ccc2c(c1)OCO2 was read as Pol III holo inh 2%, Bst PK mod >57, Tau filament bind 4%, 15-hLO inh 1%, ERK AVP inh 8% and Luciferase inh 2%.
CCOC(=O)c1sc2nc3c(cc2c1N)COC(C)(C)C3 was read as Pol III holo inh 6%, Bst PK mod inactive, Tau filament bind -18%, 15-hLO inh 3%, ERK AVP inh 8% and Luciferase inh 20µM*.
`COc1cc(OC)cc(-c2nc(-c3ccc(Br)cc3)no2)c1` gave Pol III holo inh 0%[11.4 µM], Tau filament bind 186%[11.4 µM], 15-hLO inh 7%[11.4 µM], ERK AVP inh -4% and Luciferase inh 1%.
For O=C(Nc1ccc(F)c(F)c1)c1ccc2c(c1)OCO2 the results were Pol III holo inh -4%, Tau filament bind 9%, 15-hLO inh -21%, ERK AVP inh -1% and Luciferase inh inconclusive.
`CO[C@@H]1/C=C\CC(=O)N2CCC[C@@H]2C(=O)OC[C@@H](C)C(=O)OC[C@H]1C` gave 15-hLO inh -1%[11.4 µM], ERK AVP inh -5%[11.5 µM] and Luciferase inh 0%[11.4 µM].
COc1ccc(-c2coc3cc(O)ccc3c2=O)c(OC)c1 was read as 15-hLO inh -1% and ERK AVP inh 10%.
Screening CN(C)c1ccc(/C=c2\sc3n(c2=O)CCCN=3)cc1 returned Pol III holo inh -2%, Bst PK mod 2.7*, Tau filament bind 148%, 15-hLO inh -8%, ERK AVP inh -2% and Luciferase inh 2.5µM*.
c1cnc2c(OCc3nc4ccccc4[nH]3)cccc2c1 was read as Pol III holo inh 1%, Tau filament bind 4%, 15-hLO inh 5%, ERK AVP inh inconclusive and Luciferase inh 20µM*.

From PubChem BioAssay
